Screening data deposited in PubChem by Broad Institute.
Sampled rows, rich in hits. Any-hit rate of the full collection: about 2.2%.
MITF TRPM1 inh: reduces MITF-dependent TRPM1 promoter luciferase signal; SK-MEL-5 TRPM1 promoter luciferase, 24 h; inhibition, % at 12.5 µM; hit rate 0.83% among 330,000; AID 488899;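 active = mean inhibition across replicates of 60% or more, whatever share of single replicates reaches that level; inconclusive = some that reach 60%, reason not given; inactive = mean inhibition across replicates below 60%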
EWS-Fli block: blocks EWS/Fli oncoprotein-driven transcription; A673 NR0B1-luciferase reporter, viability-normalised; inhibition, % at 12.6 µM; hit rate 0.67% among 350,000;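 active = mean inhibition of at least 50% after viability correction, with every replicate also passing that limit; inconclusive = mean reaches 50% but only one of two replicates passes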;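 also: firefly luciferase signal divided by Alamar Blue viability fluorescence both relative to DMSO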
LMP1 NFkB inh: inhibitors of Epstein-Barr LMP1-induced NF-kappaB reporter | hit rate 0.69% among 350,000 | LMP1-induced NF-kappaB luciferase reporter cells, luminescence | AID 504558 | inhibition, % at 12.5 µM; in the data active = inhibition above about 41%; inconclusive = no clear call, values can overlap the other calls
LGR2 antag: Drosophila LGR2 receptor signaling inhibition. HEK293 LGR2, CRE-luciferase, bursicon-stimulated, 4 h. inhibition, % at 9.99 µM. hit rate 0.35% among 380,000;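 active = drop in luminescence signal, shown as inhibition above about 50% in the replicate tests, limit read from the data, passing the limit was not always enough; inconclusive = probably only some replicates passing the limit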;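 also: agonist challenge used bursicon conditioned medium at about half maximal strength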
Shn3 3UTR inh: reduces Shn3 3'UTR luciferase signal in osteoblasts. Clone20 osteoblast Shn3 3'UTR firefly luciferase, 24 h. inhibition, % at 12.5 µM. hit rate 0.52% among 360,000;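 active = mean inhibition of at least 75% with every replicate also reaching 75%; inconclusive = mean inhibition at least 75% but some replicate below; inactive = mean inhibition below 75%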
PAX8 inh HTS: PAX8 transcriptional activity inhibition; RMG-I TPO-luciferase reporter, SteadyGlo, 24 h; AID 652154; inhibition, % at 12.6 µM; hit rate 1.2% among 360,000;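 active = mean replicate inhibition at least 60% with every replicate also reaching 60%; inconclusive = only one of the two criteria is met; inactive = mean below 60% and not all replicates reaching 60%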;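 also: luciferase light reporting Pax8 driven TPO promoter activity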
Of the large screens only hits and unclear results are named; the others gave an inactive call.

COc1cccc(C#Cc2ccc3c(c2)O[C@H](CN(C)C(=O)c2ccccn2)[C@@H](C)CN([C@@H](C)CO)S3(=O)=O)c1	none (no result: MITF TRPM1 inh, LMP1 NFkB inh, Shn3 3UTR inh)
CC(C)CC(N)c1csc(NC(=O)c2cc(C(C)(C)C)nn2Cc2ccccc2)n1 (configuration not stated)	EWS-Fli block inconclusive, Shn3 3UTR inh 96.9 (no result: MITF TRPM1 inh, LMP1 NFkB inh)
O=C(NCC1(c2ccccc2)CCCC1)C(=O)NCC1(c2ccccc2)CCCC1	none (no result: EWS-Fli block, LGR2 antag)
C[C@@H]1CN([C@@H](C)CO)C(=O)c2cc(C#CCN(C)C)cnc2O[C@@H]1CN(C)Cc1ccccc1	none (no result: MITF TRPM1 inh, LMP1 NFkB inh, Shn3 3UTR inh, PAX8 inh HTS)
COc1ccc(NC(=O)N2CC(=O)N3[C@H](C2)[C@H](c2ccc(/C=C/c4ccccc4)cc2)[C@@H]3CO)cc1	PAX8 inh HTS 105 (no result: MITF TRPM1 inh, LMP1 NFkB inh, Shn3 3UTR inh)
Cc1ccc(S(=O)(=O)Nc2cccc3cccnc23)c([N+](=O)[O-])c1	MITF TRPM1 inh 88.4, PAX8 inh HTS 71.0
Cc1ccc(NC(=O)Nc2nnc(-c3ccccc3)o2)cc1	none
Cc1ccc(-c2nn(CC(=O)NCc3cc(-c4nn(C)c(=O)c5ccccc45)ccc3C)c(=O)c3ccccc23)cc1	MITF TRPM1 inh 82.3 (no result: EWS-Fli block, LGR2 antag)
COc1ccc(C(C)=NNC(=O)c2cccc(S(=O)(=O)N3CCCC3)c2)cc1	none
COC(=O)C1C=CC(OC2OC(COC(C)=O)C(OC(C)=O)C(OC(C)=O)C2OC(C)=O)n2c(=O)n(-c3ccccc3)c(=O)n21 (configuration not stated)	MITF TRPM1 inh 95, LGR2 antag inconclusive, Shn3 3UTR inh 97, PAX8 inh HTS 101
Cc1c(C(=O)OC2CCCC2)[nH]c2c1C(=O)CC(c1ccco1)C2 (configuration not stated)	Shn3 3UTR inh 90, PAX8 inh HTS 76
CC1(C(=O)N/N=C/c2ccc([N+](=O)[O-])o2)CC1(Br)Br (configuration not stated)	MITF TRPM1 inh 74
CCCn1c(CC)nc([N+](=O)[O-])c1S(=O)(=O)c1ccccc1	MITF TRPM1 inh inconclusive, PAX8 inh HTS 82 (no result: EWS-Fli block, LGR2 antag)
CCOc1ccc(-n2c(SCc3cc(=O)oc4cc(C)ccc34)nnc2-c2cccnc2)cc1	PAX8 inh HTS 65.3
Cc1cc(C)c(O)c(-c2cc(C(=O)Nc3ccc(S(=O)(=O)N4CCOCC4)cc3)[nH]n2)c1	Shn3 3UTR inh 91 (no result: EWS-Fli block, LGR2 antag, PAX8 inh HTS)
O=C(N/N=C/c1ccc(F)cc1)c1c(O)c2ccccc2[nH]c1=O	MITF TRPM1 inh 62.6
CCCN(CCC)S(=O)(=O)c1ccc(Cl)c([N+](=O)[O-])c1	EWS-Fli block 54, LGR2 antag 84
O=C(Nc1ccc(F)cc1)N1CC(=O)N2[C@@H](CO)[C@@H](c3ccc(-c4ccc(F)cc4)cc3)[C@@H]2C1	none (no result: MITF TRPM1 inh, LMP1 NFkB inh, Shn3 3UTR inh)
CC1C(=O)Nc2ccc(S(=O)(=O)N3CCN(c4cccc(C(F)(F)F)c4)CC3)cc2NC1=O (configuration not stated)	PAX8 inh HTS 68 (no result: EWS-Fli block)
CN=c1scc(-c2ccc(F)cc2)n1/N=C/c1ccc(O)c(O)c1	MITF TRPM1 inh 68.4, LGR2 antag 74.8, Shn3 3UTR inh 88.9, PAX8 inh HTS 66.4
CN(C)CCCN(C(=O)c1ccc(S(=O)(=O)N2CCc3ccccc32)cc1)c1nc2ccc(Cl)cc2s1	none (no result: EWS-Fli block)
CCOCCCn1cnc2c3cc(F)ccc3n(C)c2c1=O	LMP1 NFkB inh 57.3
Cc1ccc(C2Nc3ccccc3NC3=C2C(=O)CC(C)(C)C3)c(O)c1 (configuration not stated)	none
CCOC(=O)c1nc(S(C)(=O)=O)ncc1Cl	EWS-Fli block inconclusive, Shn3 3UTR inh 96 (no result: PAX8 inh HTS)
CCCCc1nnc(NC(=O)c2ccc(S(=O)(=O)N3CCOCC3)cc2)s1	none
O=C(Nc1cc(S(=O)(=O)N2CCOCC2)ccc1N1CCOCC1)c1ccccc1[N+](=O)[O-]	none
CN(C)c1ccc(N=Nc2ccc3ncccc3c2)cc1	LGR2 antag 62.4
C/C=C/c1ccc([C@@H]2[C@H](CO)N(C(C)=O)C23CN(C(=O)c2ccc(F)cc2)C3)cc1	none (no result: MITF TRPM1 inh, LMP1 NFkB inh, Shn3 3UTR inh)
O=C(C[C@H]1CC[C@H]2[C@@H](COC[C@@H](O)CN2C(=O)c2ccccc2)O1)N1CCOCC1	none (no result: MITF TRPM1 inh, LMP1 NFkB inh, Shn3 3UTR inh)
CC1=CC(=O)C=C(C)C1=NOS(=O)(=O)c1ccccc1	none (no result: EWS-Fli block, PAX8 inh HTS)
O=C(O)C[C@H]1C=C[C@H](NC(=O)c2ccccc2F)[C@H](CO)O1	none (no result: MITF TRPM1 inh, LMP1 NFkB inh, Shn3 3UTR inh)
CCN1[C@@H]2c3ccc(-c4ccccc4)c(=O)n3C[C@@H]2[C@@H](CO)[C@@H]1C(=O)NCc1ccccc1	none (no result: MITF TRPM1 inh, LMP1 NFkB inh, Shn3 3UTR inh, PAX8 inh HTS)
CO[C@H]1CN(C)C(=O)c2cc(NC(=O)c3ccccc3F)ccc2OC[C@H](C)N(C(=O)c2ccccc2F)C[C@H]1C	none (no result: MITF TRPM1 inh, LMP1 NFkB inh, Shn3 3UTR inh)
Cc1cccc(NC(=O)CN2CCN(C(=O)CN3C(=O)NC4(CC(C)CC(C)(C)C4)C3=O)CC2)c1C (configuration not stated)	none
